Biological target: LMO4
Assay: pooled miR-30 sensor sort-seq; sequence = guide strand
Conditions: shRNA
Note: reference of the scale not given here.

| Sequence | sensor-assay potency score (higher = more potent) |
| --- | --- |
| TAGTGGATTGCTCTGAAGTGAA | -0.987 |
| TAGTGAAACCGATCTCCCGGGA | -0.538 |
| TAGAGCATGTAAAACACTTAAG | -1.33 |
| TAACCTAATGTAGTCATTTCTG | -0.956 |
| TAAACTGCCATTGATGTAGTGA | 0.368 |

Biological target: LNPEP
Assay: as above
Conditions: shRNA

| Sequence | sensor-assay potency score (higher = more potent) |
| --- | --- |
| TTCTCTTTGACAAAATCCCATG | -1.18 |
| TTCTGTACAAGCTTATTCCAGT | -0.169 |
| TTTCTTGGCTTGAAACTGCTGA | 0.246 |
| TAAATAACTACATACTGCCCAA | -0.52 |
| TTTTGTTCTTCTCTGCTTCAGA | -0.123 |
| TTATAGATGAGGTCTGTCTGAA | 0.0575 |
| TTGAATAGATGCATAGCTGTGA | 0.497 |
| TACAGAAACAGCAACCACGATG | -0.798 |
| TTGAATAATTTCTTCCTTCAGT | -0.0999 |
| TACTGTGTCAGTAACTTTCTGG | 0.276 |
| TTGTTGTATAAAAAGTTCCTTT | -0.495 |
| TTTCTCATTACTTTCATCTGTG | 0.22 |

Biological target: LNX1
Assay: as above
Conditions: shRNA

| Sequence | sensor-assay potency score (higher = more potent) |
| --- | --- |
| AAAGCTTTGAGTACTATCGAGG | -0.642 |
| TTCTTCGTAATACAATATCTTT | -1.2 |
| TTGAGTACTATCGAGGATGATG | -0.956 |
| TTGGATAATGATATGGACCAGT | -0.0255 |
| TTACAGTTATACAAGCACCGTG | -0.215 |
| TTGAGAATCACATGAAAGCTGT | 0.307 |
| TTTTTGGATATTTACCACCTTC | -0.64 |
| TTTATTCTTCCATCTCTGCTTA | 0.44 |
| TAGTTAGAGTAATTCTTCCTTT | -0.396 |
| TACAGTTATACAAGCACCGTGG | -0.0834 |
| TAATACAATATCTTTACAGTTA | -0.86 |
| TAGATGATCATACTTTTCCTGA | -0.507 |

Biological target: LONP1
Assay: as above
Conditions: shRNA

| Sequence | sensor-assay potency score (higher = more potent) |
| --- | --- |
| TAACACCTTCTCCACTTGCTTC | -1.18 |
| TTGCGGACACCGCTCTCGCGGC | -1.33 |
| ATCTGCAGCACTGACTCCCTGT | -0.477 |
| TGAAGCGGAAGTACTCTCGGTT | -0.124 |
| TTCAAGGCAATGATGTCCCGGA | -0.021 |
| ATCCTTGTCGTCCTTCTCCAGG | -1.37 |
| TTCAAATTCCTTCTTCAGCAGG | -0.339 |
| TTTCCGTAACACCTTCTCCACT | -1.42 |
| TAGAAGTCCTTCTTGTTCTCGG | 0.532 |
| AAACACTGGATGATCTTCCCGG | 0.233 |
| TCTCTCTTTAGAAAGACGCCGA | -0.565 |

From the OligoGym collection
